Compound activity (PubChem)
This is a sample that favours compounds with a hit; in the whole collection about 2.3% have one here.
PLCb3 inh = inhibitors of human phospholipase C beta3. Purified PLC-beta3, fluorogenic substrate, fluorescence. hit rate 0.18% among 370,000. inhibition, % at 12.2 µM; in the data active = inhibition above about 11%
LEDGF integ inh = blocks HIV-1 LEDGF/p75-dependent DNA integration; AID 743269; inhibition, % at 3.7 µM; hit rate 0.64% among 370,000; TR-FRET IN-LEDGF/p75 DNA integration, Eu/Cy5;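 active = inhibition above the screen-wide mean plus 3 SD, cut at about 13% in these data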;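 also: signal is the Cy5 over europium emission ratio at 671 and 618 nm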
UHRF1 MBD2 ctr = UHRF1 methyl-DNA binding inhibition. Q96T88. UHRF1 binding to methylated oligo, TR-FRET. inhibition, % at 4.4 µM. hit rate 0.75% among 370,000; in the data active = inhibition above about 21%;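 also: UHRF1 SRA domain binding a hemimethylated CpG hairpin DNA probe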
Target sequence (Q96T88 whole entry, looked up, the tested form may be a part): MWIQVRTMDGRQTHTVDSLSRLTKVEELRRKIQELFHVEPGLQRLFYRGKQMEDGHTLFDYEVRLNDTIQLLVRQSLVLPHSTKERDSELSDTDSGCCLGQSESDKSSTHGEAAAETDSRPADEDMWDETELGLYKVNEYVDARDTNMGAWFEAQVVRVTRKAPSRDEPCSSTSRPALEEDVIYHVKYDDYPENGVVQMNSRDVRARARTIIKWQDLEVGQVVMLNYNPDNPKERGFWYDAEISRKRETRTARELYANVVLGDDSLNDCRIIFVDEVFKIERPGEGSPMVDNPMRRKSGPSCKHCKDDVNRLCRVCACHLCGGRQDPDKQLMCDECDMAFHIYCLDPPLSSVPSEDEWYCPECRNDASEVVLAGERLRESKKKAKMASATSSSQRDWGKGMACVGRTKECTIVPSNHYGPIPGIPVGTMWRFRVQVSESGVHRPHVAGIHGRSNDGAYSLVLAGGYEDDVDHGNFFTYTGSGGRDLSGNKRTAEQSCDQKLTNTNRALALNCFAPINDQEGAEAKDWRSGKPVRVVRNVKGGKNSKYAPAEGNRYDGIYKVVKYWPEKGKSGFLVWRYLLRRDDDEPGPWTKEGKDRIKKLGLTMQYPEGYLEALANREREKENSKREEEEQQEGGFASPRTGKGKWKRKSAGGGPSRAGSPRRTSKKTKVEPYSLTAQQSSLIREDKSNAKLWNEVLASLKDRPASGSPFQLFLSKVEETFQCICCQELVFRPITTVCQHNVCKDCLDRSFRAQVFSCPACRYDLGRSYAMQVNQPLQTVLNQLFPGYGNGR
PLCg1 inh = inhibitors of human phospholipase C gamma1 | P19174 | purified PLC-gamma1, fluorogenic substrate, fluorescence | inhibition, % at 12.2 µM | hit rate 0.84% among 370,000 | AID 720700
MBD2 DNA inh = inhibitors of human MBD2 binding to methylated oligonucleotide | hit rate 0.31% among 370,000 | TR-FRET | inhibition, % at 4.4 µM | Q9UBB5; in the data active = inhibition above about 13%
PLCgamma1 ctr = counter-screen for PLC-beta3 inhibitors: inhibitors of human PLC-gamma1 | purified PLC-gamma1, fluorogenic substrate, fluorescence | inhibition, % at 12.3 µM | shares compounds with PLCg1 inh | hit rate 3.1% among 3,300
PLCb3 confirm = human PLC-beta3 inhibition, confirmation. shares compounds with PLCg1 inh. purified PLC-beta3, fluorogenic substrate fluorescence. inhibition, % at 12.3 µM. hit rate 1% among 3,300. AID 743261; in the data active = inhibition above about 11%
Large screens that a line does not name were inactive (follow-up assays come after a bar, where shown). Rule as the data show it, unless noted: active = inhibition above about 9.5%; inactive = the rest.

CCc1ccc(C=NN2CCN(Cc3ccc(C)cc3C)CC2)cc1	none
Cc1cc(Nc2cccc(Cl)c2Cl)n2ncnc2n1	PLCg1 inh 13 | PLCgamma1 ctr inactive | PLCb3 confirm inactive
O=C(CSc1nnc(-c2ccccn2)n1Cc1ccco1)Nc1ccc(Oc2ccccc2)cc1	PLCg1 inh 10.7 | PLCgamma1 ctr inactive | PLCb3 confirm inactive
Cc1cc(C)nc(NS(=O)(=O)c2ccc(NC(=O)C3(c4ccc([N+](=O)[O-])cc4)CCCC3)cc2)n1	none
CC1=C(C(=O)N(C)C)CC(CC(=O)NC2CC2)C(=O)N1CCC1=CCCCC1 (centres undefined)	none
CC(=O)NC(Cc1ccc(F)cc1)C(=O)NC1CCN(C(=O)Nc2cccc(C)c2)CC1 (centres undefined)	PLCg1 inh 10.4 | PLCgamma1 ctr inactive | PLCb3 confirm inactive
Cc1ccc(NC(=O)/C(=C\c2ccco2)NC(=O)c2ccco2)cc1	none
N#Cc1cccc(NC(=O)O[C@@H]2CC[C@@]34CCCN3C(=O)CCC[C@H]4C2)c1	none
Cc1ccc(-n2c(SCC(=O)Nc3ccccc3-c3ccccc3)nnc2-c2cnccn2)cc1	none
O=C(O)CC(Cc1ccc(Cl)cc1)C(=O)Nc1cc(Cl)ccc1Cl (centres undefined)	PLCg1 inh 12 | PLCgamma1 ctr inactive | PLCb3 confirm inactive
CC(Sc1ccc2c(c1)OCCO2)C(=O)Nc1ccc(N2CCOCC2)cc1 (centres undefined)	PLCg1 inh 13 | PLCgamma1 ctr inactive | PLCb3 confirm inactive
S=C(Nc1ccccc1Cl)NC1CCN(Cc2ccccc2)CC1	none
CCCCN(C)C(=O)c1ccc2c(c1)NC(=O)C(C)(C)O2	none
Cc1cccc(NC(=S)NC2CCSc3ccccc32)c1 (centres undefined)	none
Oc1ccccc1C1OCC2(CO1)COC(c1ccccc1O)OC2 (centres undefined)	none
COc1ccccc1COCC(O)CN1CCN(S(=O)(=O)c2cccc(F)c2)CC1 (centres undefined)	PLCg1 inh 15 | PLCgamma1 ctr inactive | PLCb3 confirm inactive
Cc1cccc(CNC(=S)OC2CCC23CCC(c2ccccc2)CC3)c1 (centres undefined)	none
Cc1ccc(C(C)C)cc1S(=O)(=O)NCc1cccnc1	PLCg1 inh 9.9 | PLCgamma1 ctr inactive | PLCb3 confirm inactive
COc1ccc(S(=O)(=O)N2CCN(c3ccccc3)CC2)cc1OC	none
COc1ccc(CCNC(=O)c2c(O)c3c([nH]c2=O)CCCC3)cc1	PLCg1 inh 11 | PLCgamma1 ctr inactive | PLCb3 confirm inactive
CCN(CCNC(=O)[C@H]1C=C(OC)C(=O)C[C@H](c2ccccc2)[C@H]1C)C(C)=O	none
Cc1ccc(O)c(CNc2cccc3cccnc23)c1	none
COc1cc2c(C#N)c(N3CCOCC3)nc(N)c2c(N)n1	none
CCn1c(SCC(=O)NN=Cc2cc(OC)ccc2OC)nnc1-c1ccc(OC)cc1	none
O=C(CSc1nc2ccccc2[nH]1)NCc1ccccc1	PLCg1 inh 14 | PLCgamma1 ctr inactive | PLCb3 confirm inactive
COCCCNC(=O)C[C@H]1C[C@@]2(C(=O)OC)C(=C[C@H](COCc3ccccc3)O[C@@H]2C)N(Cc2ccc(Cl)cc2Cl)C1=O	none
COc1ccc(NC(=S)Nc2cc(C)[nH]n2)cc1Cl	none
Cc1ccc(F)cc1NC(=O)CCOc1ccccc1	PLCb3 inh 11, PLCg1 inh 11 | PLCgamma1 ctr inactive | PLCb3 confirm inactive
COc1ccc(N2CC(NC(=O)c3cccc4ccccc34)CC2=O)cc1OC (centres undefined)	none
COC(=O)CSc1nnc(-c2cc(-c3ccccc3)n[nH]2)n1N	none
COc1ccc(F)cc1S(=O)(=O)n1cc(C)nc1-c1ccccc1	PLCb3 inh 10.9 | PLCgamma1 ctr inactive | PLCb3 confirm inactive
O=C1C(=O)N(CCO)C(c2ccc(Br)cc2)/C1=C(\O)c1ccccc1 (centres undefined)	PLCg1 inh 12 | PLCgamma1 ctr inactive | PLCb3 confirm inactive
CCC(CC)c1nnc(NC(=O)c2cc(C(=O)OC)cc([N+](=O)[O-])c2)s1	PLCg1 inh 11.8 | PLCgamma1 ctr inactive | PLCb3 confirm inactive
CCCNC(=O)NC(C(=O)OC)C12CC3CC(CC(C3)C1)C2 (centres undefined)	PLCg1 inh 10.9 | PLCgamma1 ctr inactive | PLCb3 confirm inactive
C/C(=N\Nc1ccc([N+](=O)[O-])cc1[N+](=O)[O-])C(C)(C)C(C(=O)O)C(=O)O	PLCg1 inh 10.7 | PLCgamma1 ctr inactive | PLCb3 confirm inactive
Cc1ccccc1-c1ccc2c(c1)O[C@H](CN(C)C(=O)C1CC1)[C@@H](C)CN([C@@H](C)CO)S2(=O)=O	none
O=C(CCS(=O)(=O)c1ccccc1)Nc1nc(-c2ccccn2)cs1	none
O=C(c1cccs1)N1CCC(N2CCN(c3ccccc3)CC2)CC1	none
CCN(CC)C1CCN(C(=O)c2cc(COc3ccccc3SC)on2)C1 (centres undefined)	PLCg1 inh 10 | PLCgamma1 ctr inactive | PLCb3 confirm inactive
CCN(C[C@H]1N[C@@](C)(C(=O)OC)[C@H]2C(=O)N(C)C(=O)[C@@H]12)S(=O)(=O)c1ccccc1	none
O=[N+]([O-])C1=CC=C2C(=NC3(CCCCC3)N2O)C1=NC1CCCCC1	none
COc1ccc2[nH]cc(C(C)c3c[nH]c4ccccc34)c2c1 (centres undefined)	none
COc1ccc(NC(=S)Nc2cc(-c3ccccc3)[nH]n2)cc1Cl	PLCb3 inh 12, PLCg1 inh 12 | PLCgamma1 ctr inactive | PLCb3 confirm inactive
COc1cccc(-n2c(C)nnc2SCC#N)c1	PLCb3 inh 13, PLCg1 inh 12 | PLCgamma1 ctr inactive | PLCb3 confirm inactive
CC1=CC(c2ccccc2)=NS(=O)(=O)N1	none
CC(=O)N1CCN(C(=O)c2cccc(S(=O)(=O)N3CCN(c4ccccc4)CC3)c2)CC1	none
CCc1nc2ccc(C(=O)N3CCCC(C(N)=O)C3)cn2c1N(C)Cc1ccc(OC)cc1 (centres undefined)	PLCg1 inh 10 | PLCgamma1 ctr inactive | PLCb3 confirm inactive
O=C(NCC1CCCCC1)c1cccc(S(=O)(=O)N2CCCC2)c1	none
N#Cc1cc([N+](=O)[O-])cnc1Nc1ccccc1	PLCb3 inh 12, PLCg1 inh 10 | PLCgamma1 ctr inactive | PLCb3 confirm inactive
CN(C(=O)COC(=O)c1ccc2ccccc2n1)C1CCCCC1	PLCg1 inh 10 | PLCgamma1 ctr inactive | PLCb3 confirm inactive
O=C(CCNc1ccc(Cl)cc1)c1cccs1	none
CCCCNC(=O)C1(C)CCCCN1C(=O)c1ccc(F)c(C)c1 (centres undefined)	PLCg1 inh 14 | PLCgamma1 ctr inactive | PLCb3 confirm inactive
O=C(c1cc(Cl)cc(Cl)c1)N1CCC(Oc2cccnc2)CC1	none
